Measured values published in PubChem BioAssay AID1159580 (chemical genetic matrix, 2015).
Values joined by “and” are separate entries in the source; they are usually repeats but may differ in a detail not shown here. Equal entries are not always repeated. About 2,000 (36%) of roughly 5,500 compounds were called active. Another 18% or so got no clear call; they are omitted. No stated cut-off is given here; in the data, active means normalized growth mostly below about 0.91 (no sharp cut-off); inconclusive means no clear call, values can overlap the other calls; inactive means mostly above about 0.92. This is one part of the list.

Experiment: chemical genetic growth profiling, strain panel (AID 1159580);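 further: tested at 20 µM; growth read once vehicle control cultures reached saturation at 30 °C; 1 = growth at the plate median or of vehicle wells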
Conditions: S. cerevisiae deletion strains, growth OD

Measured: normalized growth

Cn1c(=O)c2[nH]c(C3CCCC3)nc2n(C)c1=O
inactive: locus YAL013W, strain DEP1, stronger effect = lower value 1.01 | locus YAL021C, strain ccr4, stronger effect = lower value 0.989 | locus YAL026C, strain drs2, stronger effect = lower value 0.997 | locus YAL030W, strain snc1, stronger effect = lower value 0.99 | locus YAL040C, strain CLN3, stronger effect = lower value 0.977 | locus YBL061C, strain skt5, stronger effect = lower value 0.996 | locus YBR009C, strain hhf1, stronger effect = lower value 0.99 | locus YBR021W, strain FUR4, stronger effect = lower value 1.02 | locus YBR023C, strain chs3, stronger effect = lower value 0.996 | locus YBR171W, strain sec66, stronger effect = lower value 1.01 | locus YBR229C, strain ROT2, stronger effect = lower value 1.01 | locus YBR231C, strain swc5, stronger effect = lower value 0.997 | locus YBR279W, strain paf1, stronger effect = lower value 0.992 | locus YCL011C, strain gbp2, stronger effect = lower value 0.999 | locus YCL016C, strain dcc1, stronger effect = lower value 0.992 | locus YCL029C, strain bik1, stronger effect = lower value 0.994 | locus YCL061C, strain MRC1 (second series), stronger effect = lower value 0.985 | locus YCL061C, strain MRC1, stronger effect = lower value 0.993 | locus YCL069W, strain vba3, stronger effect = lower value 0.992 | locus YCR088W, strain abp1, stronger effect = lower value 1 | locus YDL005C, strain med2, stronger effect = lower value 0.982 | locus YDL035C, strain GPR1, stronger effect = lower value 1.01 | locus YDL040C, strain nat1, stronger effect = lower value 0.998 | locus YDL074C, strain BRE1, stronger effect = lower value 1.03 | locus YDL101C, strain DUN1, stronger effect = lower value 1.02 | locus YDL134C, strain PPH21, stronger effect = lower value 1.01 | locus YDL185W, strain tfp1, stronger effect = lower value 1.01 | locus YDL192W, strain arf1, stronger effect = lower value 1 | locus YDR001C, strain nth1, stronger effect = lower value 1 | locus YDR069C, strain doa4, stronger effect = lower value 0.979 | locus YDR101C, strain arx1, stronger effect = lower value 0.985 | locus YDR137W, strain rgp1, stronger effect = lower value 1 | locus YDR150W, strain NUM1, stronger effect = lower value 1.02 and 0.999 | locus YDR159W, strain sac3, stronger effect = lower value 0.989 | locus YDR162C, strain NBP2, stronger effect = lower value 1.02 | locus YDR195W, strain ref2 0.944 | locus YDR297W, strain sur2, stronger effect = lower value 0.991 | locus YDR318W, strain mcm21, stronger effect = lower value 0.986 | locus YDR334W, strain swr1, stronger effect = lower value 0.997 | locus YDR335W, strain msn5, stronger effect = lower value 0.995 | locus YDR363W, strain ESC2, stronger effect = lower value 1.03 | locus YDR388W, stronger effect = lower value 0.995 | locus YDR392W, strain spt3, stronger effect = lower value 0.85 | locus YDR502C, strain sam2, stronger effect = lower value 1.01 | locus YEL003W, strain gim4, stronger effect = lower value 1 | locus YEL037C, strain rad23, stronger effect = lower value 1 | locus YEL061C, strain CIN8 (second series), stronger effect = lower value 1.01 | locus YEL061C, strain CIN8, stronger effect = lower value 1.01 | locus YER002W, strain NOP16, stronger effect = lower value 0.944 | locus YER015W, strain faa2, stronger effect = lower value 0.994 | locus YER016W, strain bim1, stronger effect = lower value 0.99 | locus YER110C, stronger effect = lower value 0.991 | locus YER111C, strain swi4, stronger effect = lower value 0.998 | locus YER155C, strain BEM2 (second series), stronger effect = lower value 0.961 | locus YER155C, strain BEM2, stronger effect = lower value 1.01 | locus YER167W, strain BCK2, stronger effect = lower value 1.01 | locus YFR010W, strain ubp6, stronger effect = lower value 1 | locus YGL078C, strain dbp3, stronger effect = lower value 1 | locus YGL086W, strain mad1, stronger effect = lower value 0.997 | locus YGL167C, strain pmr1, stronger effect = lower value 0.984 | locus YGL173C, strain kem1, stronger effect = lower value 0.997 | locus YGL227W, strain vid30, stronger effect = lower value 0.991 | locus YGL240W, strain doc1, stronger effect = lower value 0.981 | locus YGL248W, strain PDE1, stronger effect = lower value 1.02 | locus YGL253W, strain hxk2, stronger effect = lower value 1.01 | locus YGR078C, strain PAC10, stronger effect = lower value 1.01 | locus YGR135W, strain pre9, stronger effect = lower value 0.982 | locus YGR229C, strain SMI1, stronger effect = lower value 1.02 and 1.04 | locus YGR252W, strain gcn5, stronger effect = lower value 0.904 | locus YHR013C, strain ard1, stronger effect = lower value 0.953 | locus YHR027C, strain rpn1, stronger effect = lower value 0.991 | locus YHR030C, strain SLT2, stronger effect = lower value 1.01 and 0.978 | locus YHR079C, strain IRE1 (second series), stronger effect = lower value 0.994 | locus YHR079C, strain IRE1, stronger effect = lower value 0.991 | locus YHR094C, strain hxt1, stronger effect = lower value 1 | locus YHR129C, strain ARP1, stronger effect = lower value 1.01 | locus YHR142W, strain chs7, stronger effect = lower value 1 | locus YHR200W, strain rpn10, stronger effect = lower value 1.01 | locus YIL066C, strain RNR3, stronger effect = lower value 1 | locus YIL073C, strain SPO22, stronger effect = lower value 1 | locus YIL125W, strain kgd1, stronger effect = lower value 0.995 | locus YIR030C, strain dcg1, stronger effect = lower value 1 | locus YJL092W, strain hpr5, stronger effect = lower value 1.01 | locus YJL095W, strain BCK1 (second series), stronger effect = lower value 0.992 | locus YJL095W, strain BCK1, stronger effect = lower value 1 and 0.974 | locus YJL115W, strain asf1, stronger effect = lower value 0.987 | locus YJL129C, strain trk1, stronger effect = lower value 0.974 | locus YJL134W, strain LCB3, stronger effect = lower value 1.01 | locus YJL154C, strain vps35, stronger effect = lower value 0.995 | locus YJL164C, strain tpk1, stronger effect = lower value 0.987 | locus YJL166W, strain qcr8, stronger effect = lower value 0.984 | locus YJL168C, strain set2, stronger effect = lower value 1 | locus YJL187C, strain SWE1 (second series), stronger effect = lower value 1.01 | locus YJL187C, strain SWE1, stronger effect = lower value 0.99 | locus YJR043C, strain POL32, stronger effect = lower value 0.992 | locus YJR066W, strain TOR1, stronger effect = lower value 0.96
